# Screening data from PubChem BioAssay.
# The list is not random: actives were taken first. Their share in the collection is about 0.93%.
# AGP1-GFP MLPCN: yeast TOR pathway AGP1-GFP modulation; S. cerevisiae AGP1-GFP multiplex flow cytometry, 3 h; GFP as percent of DMSO wells; GFP response vs DMSO, % at 10 µM; hit rate 0.02% among 320,000; AID 2066;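 active means GFP response relative to DMSO above a set limit, near screen average plus 3 SD, cut at about 150% in these data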;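 further: median GFP channel fluorescence of the gated AGP1 strain per well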
# RPL19A TOR yeast: alters RPL19A-GFP fluorescence in TOR pathway yeast screen; percent response vs DMSO, % at 10 µM; hit rate 0.3% among 330,000; AID 2025; S. cerevisiae RPL19A-GFP strain, flow cytometry, 3 h; stronger effect = lower value;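 active means percent response vs DMSO below 50%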;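 further: median channel GFP fluorescence of the barcoded RPL19A-GFP strain; lower means less RPL19A-GFP as with rapamycin TOR inhibition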
# LAP4 TOR yeast: alters LAP4-GFP fluorescence in TOR pathway yeast screen. GFP response vs DMSO, % at 10 µM. S. cerevisiae LAP4-GFP multiplex, flow cytometry GFP, 3 h; median GFP as percent of DMSO wells. hit rate 0.34% among 320,000;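 active means GFP response vs DMSO above a set limit, about the screen mean plus 3 SD, cut at about 150% in these data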
# MEP2 TOR yeast: modulators of TOR pathway MEP2-GFP in S. cerevisiae; S. cerevisiae MEP2-GFP strain, flow cytometry GFP, 3 h; 100% = DMSO control level; GFP response vs DMSO, % at 10 µM; hit rate 0.51% among 330,000; AID 2016;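 active means GFP response versus DMSO above a set limit, roughly screen mean plus 3 SD, cut at about 180% in these data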;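 further: median GFP fluorescence of the barcode-gated MEP2-GFP cells per well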
# CIT2-GFP yeast: alters CIT2-GFP fluorescence in TOR pathway yeast screen; S. cerevisiae CIT2-GFP strain, flow cytometry, 3 h; 100 means same as DMSO wells; GFP response vs DMSO, % at 10 µM; hit rate 0.065% among 320,000; AID 2029;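 active means GFP response relative to DMSO above a set limit, near the screen mean plus 3 SD, cut at about 150% in these data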;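 further: ratio of well median GFP fluorescence to mean of DMSO wells on the plate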
# LAP4-GFP pick2: second confirmation of modulators of TOR reporter LAP4-GFP in yeast | shares compounds with LAP4 TOR yeast | S. cerevisiae LAP4-GFP strain, flow cytometry GFP, 3 h | GFP response vs DMSO, % at 10 µM | hit rate 20% among 590;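 active means GFP signal as percent of the solvent control above about 150%, meaning raised reporter expression, limit read from the data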
# MEP2-GFP pick2: second confirmation of modulators of TOR reporter MEP2-GFP in yeast; shares compounds with LAP4 TOR yeast; S. cerevisiae MEP2-GFP strain, flow cytometry GFP, 3 h; GFP response vs DMSO, % at 10 µM; hit rate 10% among 590; AID 2622;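 active means GFP signal above 150% of the solvent control wells, that is a rise of more than half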;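 further: median channel GFP fluorescence of all gated yeast cells per well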
# RPL19A GFP CP2: reconfirmed modulator of RPL19A-GFP TOR reporter in yeast. AID 2623. hit rate 3% among 590. S. cerevisiae RPL19A-GFP strain, flow cytometry GFP, 3 h; stronger effect = lower value; 100% means same as DMSO wells. GFP response vs DMSO, % at 10 µM. shares compounds with LAP4 TOR yeast;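 active means under 65% GFP response relative to DMSO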;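 further: median GFP channel fluorescence per well over the all cells gate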
# CIT2 GFP CP2: reconfirmed modulator of CIT2-GFP TOR reporter in yeast. GFP response vs DMSO, % at 10 µM. AID 2624. S. cerevisiae CIT2-GFP strain, flow cytometry GFP, 3 h; DMSO control wells read 100%. hit rate 8% among 590. shares compounds with LAP4 TOR yeast;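 active means GFP response vs DMSO above about 150%, limit read from the data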;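 further: median green fluorescence per well over all gated yeast cells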
# AGP1 GFP CP2: second confirmation of modulators of TOR reporter AGP1-GFP in yeast | shares compounds with LAP4 TOR yeast | S. cerevisiae AGP1-GFP strain, flow cytometry GFP, 3 h | percent response vs DMSO, % at 10 µM | 590 tested, under 10 active;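 active means over 150 percent of DMSO response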;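 further: median GFP channel fluorescence over all cells without mother daughter split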
# s288c autofluor: compound is autofluorescent in yeast s288c cells; 610 tested, under 10 active; AID 2757; shares compounds with LAP4 TOR yeast; fluorescence change (kMESF span) at 33 µM; S. cerevisiae s288c, 520 nm autofluorescence, flow cytometry, 3 h; stronger effect = higher value; zero means same as solvent-only cells;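 active means fluorescence span over the dose series, or activity score, above about 33, limit read from the data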
# Hits are given with their value; – = inactive; · = no result given; [ ] = another dose, or the depositor's remark.
SMILES,AGP1-GFP MLPCN,RPL19A TOR yeast,LAP4 TOR yeast,MEP2 TOR yeast,CIT2-GFP yeast,LAP4-GFP pick2,MEP2-GFP pick2,RPL19A GFP CP2,CIT2 GFP CP2,AGP1 GFP CP2,s288c autofluor
Cc1ccc(CN2CCC(n3nccc3NC(=O)CCOc3ccccc3)CC2)o1,–,–,–,–,–,·,·,·,·,·,·
CCC(C)c1ccccc1N1CC(C(=O)Nc2ccc(N3CCOCC3)cc2)CC1=O (stereo unspecified),–,–,–,–,–,·,·,·,·,·,·
COC(=O)c1cn(C(=O)c2ccc(OC)c(OC)c2)c2ccccc12,–,–,–,–,–,·,·,·,·,·,·
C[C@@]12C(=O)Nc3ccc(Cl)cc3C(=O)N1[C@H]1c3ccccc3OC[C@@H]1[C@@H]2c1ccccc1,–,–,157,–,–,–,–,–,–,–,·
O=[N+]([O-])c1c(Nc2ccccn2)cc(Cl)c2nonc12,–,–,673.6,951.3,455.8,·,·,·,·,·,37
CC(C)(C)C(=O)NC(=S)NNC(=O)c1sc2ccccc2c1Cl,–,–,232.7,–,–,·,·,·,·,·,–
COc1ccc(S(=O)(=O)NCCc2cn3nc(C)c(C)nc3n2)cc1F,–,–,–,–,–,–,–,–,–,–,·
CCN1C(=O)[C@H]2[C@@H](c3ccc(-c4cccc(Cl)c4)c(OC)c3)N3CCCC[C@@]3(C(=O)OC)[C@H]2C1=O,–,–,–,–,–,·,·,·,·,·,·
Cc1cc(Cl)ccc1N(CC(=O)NCCSCc1ccco1)S(C)(=O)=O,–,–,–,–,–,–,–,–,–,–,·
Nc1nc(N)c2nc(-c3ccccc3)c(N)nc2n1,–,–,–,332.2,–,–,–,–,–,–,·
NC(=O)C1=C[C@@H](c2ccccc2)C[C@@H](OCc2ccc(CO)cc2)O1,–,–,–,–,–,·,·,·,·,·,·
CC(=O)OC[C@]12CC[C@H]3[C@@](C)(CC[C@H]4C(C)(C)CCC[C@]34C)[C@@H]1C[C@H](C1=CC(=O)O[C@@H]1OC(C)=O)O2,–,–,154.5,–,–,210.4,172.9,–,172.4,–,–
COc1cc(OC)c(/C=C2\C(=O)Nc3ccccc32)c(OC)c1,–,–,–,–,–,·,·,·,·,·,·
COCCNc1nc(N)c([N+](=O)[O-])c(NCC2CCCO2)n1 (stereo unspecified),–,–,–,–,–,·,·,·,·,·,·
CCOC(=O)C1=C(O)c2ccccc2C(=O)/C1=C\c1ccc(C)cc1,–,–,185.6,–,–,186.5,221.3,–,161.7,–,41.3
CCOc1ccc(S(=O)(=O)N2CCC(C(=O)OC(C)C(=O)N(C)C3CCCCC3)CC2)cc1 (stereo unspecified),–,–,–,–,–,·,·,·,·,·,·
O=C(O)c1ccc(-c2ccc(Cl)cc2Cl)o1,–,–,–,–,–,·,·,·,·,·,·
COc1ccc(C(=O)c2ccccc2)c(OCC(=O)NC2CC2)c1,–,–,–,–,–,–,–,–,–,–,·
CCOC(=O)Cn1cc(/C=C/[N+](=O)[O-])c2ccccc21,–,–,154.2,–,–,·,·,·,·,·,–
Cc1ccc(S(=O)(=O)N2CCCOC2CNC(=O)C(=O)NCc2ccncc2)cc1 (stereo unspecified),–,–,–,–,–,·,·,·,·,·,·
O=C(NCC1CCCC(CNC(=O)Nc2ccc(Cl)cn2)C1)Nc1ccc(Cl)cn1 (stereo unspecified),–,–,–,–,–,·,·,·,·,·,·
C#CCOCCOCCOCCNc1nc(N2CCN(C(=O)CCCCCCCCCCNC(=O)[C@H]([C@@H](C)CC)n3cc(CCCCCN)nn3)CC2)nc(N2CCN(C(=O)CCCCCCCCCCNC(=O)[C@H]([C@@H](C)CC)n3cc(CCCCN=C(N)N)nn3)CC2)n1,–,–,–,–,–,·,·,·,·,·,·
C#CCOCCOCCOCCNc1nc(N2CCN(C(=O)CCCCCCCCCCNC(=O)Cn3cc(CCCCCN)nn3)CC2)nc(N2CCN(C(=O)CCCCCCCCCCNC(=O)Cn3cc(CCCCCN)nn3)CC2)n1,–,–,152,–,–,–,–,–,–,–,·
COc1ccc(CNC(=O)CCSCc2cccc(F)c2)cc1,–,–,–,–,–,·,·,·,·,·,·
N#C/C(=C/c1ccc(N2CCCCCC2)o1)c1ccc(Cl)cc1,–,–,–,–,–,·,·,·,·,·,·
SMILES,AGP1-GFP MLPCN,RPL19A TOR yeast,LAP4 TOR yeast,MEP2 TOR yeast,CIT2-GFP yeast,LAP4-GFP pick2,MEP2-GFP pick2,RPL19A GFP CP2,CIT2 GFP CP2,AGP1 GFP CP2,s288c autofluor
C/C(CC(=O)Nc1ccc(F)cc1F)=N\NC(=O)C(=O)N1CCCCC1,–,–,–,–,–,·,·,·,·,·,·
Cc1cccc(C(=O)OCC(=O)N2CCCCCC2)c1C,–,–,–,–,–,·,·,·,·,·,·
N#Cc1ccc(CN2CCN(C(=O)c3cc(Cl)c4c(c3)OCCO4)CC2)cc1,–,–,–,–,–,·,·,·,·,·,·
O=C(COC(=O)CCc1nc2ccccc2s1)NC(=O)NCc1ccco1,–,–,–,–,–,·,·,·,·,·,·
S=c1[nH]nc(-c2cc3c(s2)-c2ccccc2CC3)o1,–,–,–,–,–,·,·,·,·,·,·
COc1ccc(C(=O)/C=C2/C(=O)Nc3ccccc32)cc1OC,–,–,–,–,–,·,·,·,·,·,–
Oc1ccc(/C=N/Nc2ncc(Cl)cc2Cl)cc1,–,–,–,–,–,·,·,·,·,·,·
Cc1ccccc1OCCOC(=O)c1ccc(S(=O)(=O)N2CCCC2)cc1,–,–,–,–,158.2,–,–,–,–,–,–
Oc1c(Br)cc(Br)cc1C=Nc1ccc2c(c1)OCO2,–,–,151.6,–,–,·,·,·,·,·,–
O=C1C2C3C=CC(C3)C2C(=O)N1/N=C/c1cc(Br)cc([N+](=O)[O-])c1O (stereo unspecified),–,–,180,–,–,–,–,–,–,–,·
CCOc1ccc(S(=O)(=O)NCCc2ccccn2)cc1,–,–,–,–,–,·,·,·,·,·,·
C#CCOCCOCCOCCNc1nc(N2CCN(C(=O)CCCCCCCCCCNC(=O)Cn3cc(C[C@@H](C)O)nn3)CC2)nc(N2CCN(C(=O)CCCCCCCCCCNC(=O)[C@H](CCCN=C(N)N)n3cc(C[C@@H](C)CC)nn3)CC2)n1,–,–,183,–,–,–,–,–,–,–,·
CCOc1ccc(/C=C/C(=O)c2cc(Br)ccc(=O)c2O)cc1,–,–,–,–,–,·,·,·,·,·,·
CCCOCc1ccc(O)c2ncccc12,–,–,–,–,–,·,·,·,·,·,·
CC[C@]1(c2ccccc2C)ON(c2ccccc2C(F)(F)F)C1=O,–,–,–,–,–,–,–,–,–,–,–
COc1ccc(C(=O)C(C)Sc2nnc(C3CC3)n2C2CC2)cc1 (stereo unspecified),–,–,–,–,–,·,·,·,·,·,·
Cc1ccc(NC(=O)CN(C)C(=O)COc2ccc(C(=O)c3ccc(F)cc3)cc2)cc1,–,–,–,–,–,·,·,·,·,·,·
